Experimental data published in PubChem BioAssay (NCI).
About 79,000 compounds went through this panel and 15% of them were active in at least one assay; those are over-represented in the sample as a whole. Activity calls are given as the source filed them. No stated cut-off is given here; in the data, active means growth inhibition above about 70%; inactive means the rest.

Test: NCI Yeast Anticancer Drug Screen. Data for the mlh1 strain (AID 171);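 further: 0% = growth of vehicle-treated control cultures of the same strain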
Settings: S. cerevisiae mlh1 strain growth inhibition; at 3.7 µM; hits give high values
How it was run: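 Compounds are applied to a genetically altered yeast strain, and its growth is compared with that of vehicle-treated cultures to give percent inhibition.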

| Compound | growth inhibition |
| --- | --- |
| Cc1cc(-c2cc(C)c(O)c(C(C)(C)C)c2)cc(C(C)(C)C)c1O | -31% (inactive) |
| Nc1cc(N)c(N=Nc2cccc3c(S(=O)(=O)O)cccc23)cc1N=Nc1cc([N+](=O)[O-])ccc1O | -21% (inactive) |
| Nc1ccc(F)cc1S | -19% (inactive) |
| Brc1ccccc1-c1ncc(-c2ccccc2)o1 | -13% (inactive) |
| COc1cc(C2SCC(=O)N2c2ccc(-c3ccc(-n4c(-c5ccccc5)nc5ccccc5c4=O)cc3)cc2)ccc1O (stereo not given) | 1% (inactive) |
| COc1cc(CSc2ccc(O)cc2)cc(O)c1O | 0% (inactive) |
| CCOC(=O)C1N=[N+](c2ccccc2)C(=O)/C1=C\n1c(=S)[nH]c2ccc([N+](=O)[O-])cc21 (stereo not given) | 1% (inactive) |
| Cc1ccc(CC2(OCCN(C)C)CCC(C(C)(C)C)CC2)cc1 (stereo not given) | -1% (inactive) |
| C[C@]12CC[C@H](O)CC1=CC[C@@H]1C2CC[C@]2(C)C(=O)NC(=O)CC12 (stereo not given in full) | -3% (inactive) |
| CCc1c(Cl)c(C)cc(O)c1Cl | -7% (inactive) |
| O=C(/C=C(/c1ccccc1)N1CCCCC1)c1ccccc1 | -1% (inactive) |
| CCCC(=O)Oc1ccc(/C=N/NC(N)=S)nc1 | -6% (inactive) |
| CCc1nc2ccc(NCCN(C)C)c3c(=O)c4ccccc4n1c23 | 38% (inactive) |
| Cc1sc2ccc3ccccc3c2[n+]1C | -62% (inactive) |
| COc1c(O)c(C=O)c(Br)c(C=O)c1O | 2% (inactive) |
| Cc1ccc(Cl)cc1NC(=O)OCCN(C)C(=O)Nc1cc(Cl)ccc1C | -36% (inactive) |
| Cc1nc2ccccc2nc1NNc1ccccc1 | -4% (inactive) |

Same assay, conditions: S. cerevisiae mlh1 strain growth inhibition; at 11.0 µM; hits give high values

| Compound | growth inhibition |
| --- | --- |
| CN(C)c1ccc(C2CC(C)(O)Oc3cc4c(cc32)OCO4)cc1 (stereo not given) | 2% (inactive) |
| O=P(NC1CCCCC1)(OCc1ccccc1)OCc1ccccc1 | 2% (inactive) |
| C[Si](C)(C)/C=C/CCNC(C#N)c1ccccc1 (stereo not given) | 49% (inactive) |
| CCOc1ccc(NC(=O)C2=C(C)NC(C)=C(C(=O)Nc3ccc(OCC)cc3)C2c2cccc([N+](=O)[O-])c2)cc1 | 1% (inactive) |
| CN(C)CCOC1(Cc2ccc(F)cc2)CCC(C(C)(C)C)CC1 (stereo not given) | 11% (inactive) |
| CC1(C)CC(=O)C(/C=N/c2nc(-c3ccccc3)cs2)=C(O)C1 | 12% (inactive) |
| CC(=O)Nc1ccc2c(c1)Cc1cc(N=C3C=CC(=O)O3)ccc1-2 | 93% (active) |
| O=C1C=C(Cl)C(=O)C(c2ccc(Cl)cc2)=C1 | 84% (active) |
| CNCCCNc1c2ccccc2nc2cccc([N+](=O)[O-])c12 | 72% (active) |
| CCCCCCCCCCCC(O)S(=O)(=O)O (stereo not given) | -2% (inactive) |
| CC(C)OC(=O)c1ccc(CCc2cc(O)c(Br)cc2O)cc1 | 71% (active) |
| CCc1cc(O)c(Cl)c(C)c1Cl | 17% (inactive) |
| C(=Nc1ccc(-c2cc(-c3ccccc3)nc3ccc4ccccc4c23)cc1)c1ccccc1 | 9% (inactive) |
| CSc1nc(C)c(CCOC(C)=O)c(N=P(c2ccccc2)(c2ccccc2)c2ccccc2)n1 | -2% (inactive) |
| CS(=O)(=O)SCc1ccc([N+](=O)[O-])cc1 | 70% (active) |
| COC1=C(OC)C(=O)C(Sc2ccc3ccccc3c2)=CC1=O | 25% (inactive) |
| COc1nc2c(c(=O)n1C)N=C(c1ccccc1)[C@H](C(CC(=O)c1ccccc1)c1ccccc1)C(c1ccccc1)N2 (stereo not given in full) | -9% (inactive) |
| Cc1cc(-c2cc(C)c(O)c(C(C)(C)C)c2)cc(C(C)(C)C)c1O | -28% (inactive) |
| Nc1cc(N)c(N=Nc2cccc3c(S(=O)(=O)O)cccc23)cc1N=Nc1cc([N+](=O)[O-])ccc1O | -15% (inactive) |
| Nc1ccc(F)cc1S | 2% (inactive) |
| Brc1ccccc1-c1ncc(-c2ccccc2)o1 | 15% (inactive) |
| COc1cc(C2SCC(=O)N2c2ccc(-c3ccc(-n4c(-c5ccccc5)nc5ccccc5c4=O)cc3)cc2)ccc1O (stereo not given) | 1% (inactive) |
| COc1cc(CSc2ccc(O)cc2)cc(O)c1O | 3% (inactive) |
| CCOC(=O)C1N=[N+](c2ccccc2)C(=O)/C1=C\n1c(=S)[nH]c2ccc([N+](=O)[O-])cc21 (stereo not given) | 2% (inactive) |
| Cc1ccc(CC2(OCCN(C)C)CCC(C(C)(C)C)CC2)cc1 (stereo not given) | 13% (inactive) |
| C[C@]12CC[C@H](O)CC1=CC[C@@H]1C2CC[C@]2(C)C(=O)NC(=O)CC12 (stereo not given in full) | 71% (active) |
| CCc1c(Cl)c(C)cc(O)c1Cl | 12% (inactive) |
| O=C(/C=C(/c1ccccc1)N1CCCCC1)c1ccccc1 | -3% (inactive) |
